Results reported in PubChem BioAssay AID449762 (Southern Research Specialized Biocontainment Screening …, 2010).
Out of some 330,000 compounds screened, about 1,900 (0.58%) were called active. Another 4% or so got no clear call; they are omitted. Not all results are given here. Potency and affinity values are given separately. A number with no mark means an inactive call. Cut-off read from the data, not from the text of the source: inconclusive = inhibition above about 70% without an active follow-up result; inactive = below that.

Experiment: M. tuberculosis growth inhibition, HTS (AID 449762);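 note: bacterial growth assessed after seven days of incubation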
Conditions: M. tuberculosis H37Rv growth inhibition, 7H9 media; at 25 µM; stronger effect = higher value

Compound	inhibition [%]
O=C(Cc1n[nH]c(=O)c2ccccc12)Nc1cccc(S(=O)(=O)N2CCCCCC2)c1	34.4
c1ccc(Cn2nnc3c(N4CCCC4)ncnc32)cc1	1.78
c1ccc(Cn2nnc3c(N4CCc5ccccc54)ncnc32)cc1	-4.04
CC(c1ccccc1)n1cnc2ccccc2c1=O (configuration not stated)	3.81
CCOC(=O)Cn1c(C(C)=O)nc2ccccc21	-5.86
CCOc1ccc2nc(SC3CC(=O)N(c4ccc(OC)cc4OC)C3=O)sc2c1 (configuration not stated)	37.3
COc1cccc(COC(=O)Nc2ccccc2F)c1	4.89
CN(C)c1ccc(NC(=O)CN2C3CCCC2CC(NC(=O)c2ccccc2)C3)cc1 (configuration not stated)	49
COc1cccc(C(=O)NC2CC3CCCC(C2)N3CC(=O)Nc2ccccc2)c1 (configuration not stated)	46.8
COc1ccc(OC)c(NC(=O)CN2C(=O)NC3(CCCc4ccccc43)C2=O)c1 (configuration not stated)	0.98
COc1ccc(NC(=O)CN2C(=O)NC3(CCCc4ccccc43)C2=O)c(OC)c1 (configuration not stated)	-0.44
COc1ccc(N2CCN(C3CCCN(Cc4ccccc4OCCO)C3)CC2)cc1 (configuration not stated)	-8.3
CS(=O)(=O)N(CC(=O)N1CCCC1)c1ccccc1F	-1.03
O=C(Nc1ccc2c(c1)CCCN2C(=O)c1cccs1)c1cccc(F)c1	25.3
CC1=NN(c2ccccc2)C(=O)/C1=C/c1c(O)n(-c2ccc(F)cc2)[nH]c1=O	-0.04
CC1=NN(c2ccccc2)C(=O)/C1=C/c1c(C)[nH]n(-c2ccc(C)cc2)c1=O	3.09
Cc1ccc(-c2nc(N)n(S(C)(=O)=O)n2)cc1	-7.35
Nc1c2c(nc3sc4c(c13)CCCC4)CCCCCC2	11.9
Nc1nc2sc3c(c2c(=O)s1)CCCC3	-5.9
CCN1CCN(C(c2ccccc2)c2nnnn2Cc2ccc3c(c2)OCO3)CC1 (configuration not stated)	-1.8
COCCn1nnnc1C(c1ccccc1)N1CCN(Cc2ccc3c(c2)OCO3)CC1 (configuration not stated)	5.3
Cc1cc(C(=O)CSc2nnc(-c3ccco3)o2)c(C)n1C	0.77
COc1ccc(N2CCN(C(=O)CSc3nc(C)cs3)CC2)cc1	13.4
COCC(C)n1c(SCC(=O)Nc2oc(C)c3c(C)n[nH]c(=O)c23)nc2ccccc2c1=O (configuration not stated)	1.83
COc1cccc2cc(C(=O)N(C)C3CCN(C)CC3)c(=O)oc12	2.2
CSc1ccc(NC(=O)Nc2cccn(Cc3ccccc3F)c2=O)cc1	0.76
CCOc1ccc(NC(=O)Nc2cccn(Cc3ccccc3)c2=O)cc1	11.4
